For some of these results: Potency and affinity values are given separately.
Columns and labels:
Parameters in all cases: scale not given: direction of the effect not stated beside the values
[1] = biological target: Protein translocase subunit SecA (Escherichia coli (strain K12)) (UniProt P10408); assay: Assay to Identify E. coli SecA ATPase Inhibitors; format: functional; conditions: 30 µM
[2] = biological target: T1, Ubiquitin-activating enzyme e1, putative (Leishmania donovani (strain BPK282A1)) (UniProt E9BSI1); assay: Leishmania donovani Ubiquitin Activating Enzyme (LdE1); format: functional; conditions: 30 µM
T1 sequence (whole entry): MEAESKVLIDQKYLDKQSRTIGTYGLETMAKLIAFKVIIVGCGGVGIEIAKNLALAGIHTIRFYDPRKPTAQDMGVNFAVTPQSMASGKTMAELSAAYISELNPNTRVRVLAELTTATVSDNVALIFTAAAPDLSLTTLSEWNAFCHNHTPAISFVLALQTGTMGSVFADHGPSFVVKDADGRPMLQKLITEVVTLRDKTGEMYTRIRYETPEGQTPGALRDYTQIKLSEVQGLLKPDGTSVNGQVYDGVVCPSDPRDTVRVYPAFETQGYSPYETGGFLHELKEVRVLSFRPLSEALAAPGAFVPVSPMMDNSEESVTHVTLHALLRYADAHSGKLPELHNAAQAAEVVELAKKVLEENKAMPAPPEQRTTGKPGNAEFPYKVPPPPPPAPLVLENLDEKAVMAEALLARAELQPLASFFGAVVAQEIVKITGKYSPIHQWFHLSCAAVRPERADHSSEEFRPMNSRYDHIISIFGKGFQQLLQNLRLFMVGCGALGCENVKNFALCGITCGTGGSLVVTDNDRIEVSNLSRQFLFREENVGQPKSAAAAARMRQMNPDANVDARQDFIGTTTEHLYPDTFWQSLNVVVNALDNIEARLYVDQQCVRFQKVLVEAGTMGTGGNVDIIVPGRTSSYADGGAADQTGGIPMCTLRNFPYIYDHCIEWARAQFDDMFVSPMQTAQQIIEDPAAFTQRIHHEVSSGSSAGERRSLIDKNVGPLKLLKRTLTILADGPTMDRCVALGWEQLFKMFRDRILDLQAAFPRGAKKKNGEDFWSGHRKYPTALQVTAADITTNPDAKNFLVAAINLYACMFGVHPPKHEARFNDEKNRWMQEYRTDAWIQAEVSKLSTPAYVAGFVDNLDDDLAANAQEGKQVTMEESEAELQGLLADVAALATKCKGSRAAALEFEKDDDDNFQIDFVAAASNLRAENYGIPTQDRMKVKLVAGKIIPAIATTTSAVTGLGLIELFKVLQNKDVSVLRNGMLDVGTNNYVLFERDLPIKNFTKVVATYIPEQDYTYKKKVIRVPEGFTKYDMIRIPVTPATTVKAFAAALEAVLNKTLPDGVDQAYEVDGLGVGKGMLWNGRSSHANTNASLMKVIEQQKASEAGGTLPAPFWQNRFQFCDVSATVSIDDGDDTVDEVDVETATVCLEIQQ

[3] = biological target: AMP-activated protein kinase, AMPK (Homo sapiens) (UniProt P54646+O43741+P54619+Q9UGJ0+Q9Y478+Q13131+Q9UGI9); assay: AMP-dependent Kinase enzyme assay. An in vitro enzyme assay that detects ADP turnover that is directly proportional to AMPK activity. This uses naive AMPK that is activated during the assay with MK-8722; format: functional; conditions: 30 µM
[4] = biological target: Sialic acid-binding Ig-like lectin 9 (Homo sapiens) (UniProt Q9Y336); assay: Hs-Siglec9 ALPHAscreen SOP 20170721; conditions: 10 µM
Sialic acid-binding Ig-like lectin 9 (Homo sapiens), sequence (Q9Y336 whole entry): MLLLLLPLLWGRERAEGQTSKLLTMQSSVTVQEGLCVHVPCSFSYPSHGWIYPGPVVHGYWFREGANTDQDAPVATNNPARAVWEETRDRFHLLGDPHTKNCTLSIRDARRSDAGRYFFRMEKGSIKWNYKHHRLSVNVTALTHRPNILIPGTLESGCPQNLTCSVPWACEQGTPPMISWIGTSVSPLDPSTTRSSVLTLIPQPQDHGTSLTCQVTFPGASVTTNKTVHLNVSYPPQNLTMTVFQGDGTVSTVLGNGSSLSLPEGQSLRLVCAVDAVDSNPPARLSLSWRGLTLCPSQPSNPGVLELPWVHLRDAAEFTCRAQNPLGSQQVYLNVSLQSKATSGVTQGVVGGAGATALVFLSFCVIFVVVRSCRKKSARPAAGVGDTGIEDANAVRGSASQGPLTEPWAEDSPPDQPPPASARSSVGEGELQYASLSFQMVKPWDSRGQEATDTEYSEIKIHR

Trypanosoma cruzi = assay: Trypanosoma cruzi phosphomannomutase and mannose-1-phosphate guanylyltransferase assay; format: functional; conditions: 10 µM
[5] = biological target: T2, Arginase-2, mitochondrial (Homo sapiens) (UniProt P78540); assay: in vitro enzyme assay to detect the production of urea directly proportional to the activity of Arginase II; format: functional; conditions: 33.3 µM; note: in the data most compounds retested in dose-response had high values
T2 sequence (whole entry): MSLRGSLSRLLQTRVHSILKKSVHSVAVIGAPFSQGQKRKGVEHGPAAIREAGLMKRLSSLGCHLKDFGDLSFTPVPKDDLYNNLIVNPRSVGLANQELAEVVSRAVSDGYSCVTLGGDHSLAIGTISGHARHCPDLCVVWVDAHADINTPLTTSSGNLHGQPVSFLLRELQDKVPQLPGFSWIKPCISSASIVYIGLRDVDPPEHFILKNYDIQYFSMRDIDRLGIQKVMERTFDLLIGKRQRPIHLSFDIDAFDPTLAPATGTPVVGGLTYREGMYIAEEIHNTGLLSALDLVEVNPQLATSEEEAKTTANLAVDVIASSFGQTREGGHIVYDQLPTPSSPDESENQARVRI

[6] = biological target: T3, Proteasome subunit beta (Trypanosoma cruzi) (UniProt O96673); assay: Trypanosoma cruzi proteasome chymotrypsin-like activity (TcProtChymo) assay.; note: in the data most compounds retested in dose-response had high values; format: functional; conditions: 9.37 µM
T3 sequence (whole entry): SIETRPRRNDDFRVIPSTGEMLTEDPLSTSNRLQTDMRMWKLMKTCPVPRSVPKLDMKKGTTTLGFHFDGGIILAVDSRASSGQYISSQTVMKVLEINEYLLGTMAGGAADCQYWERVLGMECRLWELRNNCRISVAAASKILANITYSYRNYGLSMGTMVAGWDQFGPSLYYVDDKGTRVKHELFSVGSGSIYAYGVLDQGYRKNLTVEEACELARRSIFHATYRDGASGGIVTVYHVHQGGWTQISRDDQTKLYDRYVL

Homo sapiens = species: Homo sapiens; assay: To identify inhibition of the IFN signalling (Jak-Stat) pathway via expression of an eGFP reporter gene under the control of an IFN-stimulated response element (ISRE) containing MxA promoter.; format: functional; conditions: 30 µM
[7] = biological target: T4, Tyrosyl-tRNA synthetase, putative (Trypanosoma cruzi (strain CL Brener)) (UniProt Q4DSP6); assay: Trypanosoma cruzi tyrosyl tRNA synthetase (TcYRS) _High Tyrosine SOP; format: functional; conditions: 30 µM; note: in the data most compounds retested in dose-response had high values
T4 sequence (whole entry): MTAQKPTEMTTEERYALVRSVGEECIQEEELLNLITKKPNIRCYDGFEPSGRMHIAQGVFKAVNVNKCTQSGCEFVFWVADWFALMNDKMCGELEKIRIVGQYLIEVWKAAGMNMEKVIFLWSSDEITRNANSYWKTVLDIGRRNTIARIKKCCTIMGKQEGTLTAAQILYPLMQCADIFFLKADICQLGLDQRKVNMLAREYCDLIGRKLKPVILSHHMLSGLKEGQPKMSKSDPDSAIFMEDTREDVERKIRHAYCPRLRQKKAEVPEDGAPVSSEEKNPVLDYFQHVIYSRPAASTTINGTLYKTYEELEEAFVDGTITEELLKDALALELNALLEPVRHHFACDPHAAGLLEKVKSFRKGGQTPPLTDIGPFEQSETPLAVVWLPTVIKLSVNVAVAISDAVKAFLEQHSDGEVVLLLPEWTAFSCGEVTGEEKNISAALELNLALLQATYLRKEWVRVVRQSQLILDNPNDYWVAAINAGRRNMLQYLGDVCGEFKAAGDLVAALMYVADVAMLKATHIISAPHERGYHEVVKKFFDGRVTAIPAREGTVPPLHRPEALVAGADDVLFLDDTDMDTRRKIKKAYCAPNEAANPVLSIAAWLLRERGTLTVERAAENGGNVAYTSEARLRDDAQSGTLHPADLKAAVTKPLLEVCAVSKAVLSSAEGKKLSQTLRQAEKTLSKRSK

[8] = biological target: T4, Tyrosyl-tRNA synthetase, putative (Trypanosoma cruzi (strain CL Brener)); assay: Trypanosoma cruzi tyrosyl tRNA synthetase (TcYRS) SOP; format: functional; conditions: 30 µM
[9] = biological target: Chromo domain-containing protein 1 (Saccharomyces cerevisiae (strain ATCC 204508 / S288c) (Baker's yeast)) (UniProt P32657); assay: ScCHD-1 Enzyme Inhibition Assay; format: functional; conditions: 30 µM; note: in the data most compounds retested in dose-response had high values
Chromo domain-containing protein 1 (Saccharomyces cerevisiae (strain ATCC 204508 / S288c) (Baker's yeast)), sequence (P32657 whole entry, the tested form may be a part): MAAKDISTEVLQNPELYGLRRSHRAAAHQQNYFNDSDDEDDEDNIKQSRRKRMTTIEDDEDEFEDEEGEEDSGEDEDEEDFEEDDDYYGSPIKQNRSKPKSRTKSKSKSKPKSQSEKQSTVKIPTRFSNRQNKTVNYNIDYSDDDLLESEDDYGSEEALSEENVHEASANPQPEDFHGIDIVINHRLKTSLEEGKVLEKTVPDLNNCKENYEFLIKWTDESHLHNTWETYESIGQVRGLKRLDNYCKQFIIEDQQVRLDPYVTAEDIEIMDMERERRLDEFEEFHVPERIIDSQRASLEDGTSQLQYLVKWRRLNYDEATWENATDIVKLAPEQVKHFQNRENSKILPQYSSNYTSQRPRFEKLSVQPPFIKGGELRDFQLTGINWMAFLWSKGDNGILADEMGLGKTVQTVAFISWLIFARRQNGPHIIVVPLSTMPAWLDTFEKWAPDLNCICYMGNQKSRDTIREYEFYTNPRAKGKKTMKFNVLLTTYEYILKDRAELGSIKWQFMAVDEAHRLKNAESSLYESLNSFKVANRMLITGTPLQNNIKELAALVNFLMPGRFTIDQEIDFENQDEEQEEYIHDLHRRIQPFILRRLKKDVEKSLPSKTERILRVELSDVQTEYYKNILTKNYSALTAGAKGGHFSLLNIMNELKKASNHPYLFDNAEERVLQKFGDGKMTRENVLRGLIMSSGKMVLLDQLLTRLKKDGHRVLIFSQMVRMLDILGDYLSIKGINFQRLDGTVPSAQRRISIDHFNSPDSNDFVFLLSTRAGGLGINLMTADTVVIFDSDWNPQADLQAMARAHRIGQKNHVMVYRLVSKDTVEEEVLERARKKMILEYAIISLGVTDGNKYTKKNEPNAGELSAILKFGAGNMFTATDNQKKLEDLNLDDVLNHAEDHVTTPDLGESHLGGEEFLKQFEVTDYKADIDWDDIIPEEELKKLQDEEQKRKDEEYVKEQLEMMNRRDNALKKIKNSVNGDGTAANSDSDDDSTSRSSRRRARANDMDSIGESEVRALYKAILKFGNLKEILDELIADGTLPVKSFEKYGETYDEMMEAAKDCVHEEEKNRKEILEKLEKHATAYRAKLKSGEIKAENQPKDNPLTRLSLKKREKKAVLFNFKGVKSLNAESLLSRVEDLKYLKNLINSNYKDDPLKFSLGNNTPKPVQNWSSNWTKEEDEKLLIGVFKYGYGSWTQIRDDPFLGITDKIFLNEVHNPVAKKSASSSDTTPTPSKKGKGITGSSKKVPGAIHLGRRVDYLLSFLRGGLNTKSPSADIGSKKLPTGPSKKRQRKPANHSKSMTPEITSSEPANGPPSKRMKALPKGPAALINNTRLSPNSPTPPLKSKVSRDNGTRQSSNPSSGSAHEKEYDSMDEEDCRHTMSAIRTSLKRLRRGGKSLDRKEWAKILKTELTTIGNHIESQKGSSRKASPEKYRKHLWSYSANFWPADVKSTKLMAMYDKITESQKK

Protein translocase subunit SecA (Escherichia coli (strain K12)), sequence (P10408 whole entry): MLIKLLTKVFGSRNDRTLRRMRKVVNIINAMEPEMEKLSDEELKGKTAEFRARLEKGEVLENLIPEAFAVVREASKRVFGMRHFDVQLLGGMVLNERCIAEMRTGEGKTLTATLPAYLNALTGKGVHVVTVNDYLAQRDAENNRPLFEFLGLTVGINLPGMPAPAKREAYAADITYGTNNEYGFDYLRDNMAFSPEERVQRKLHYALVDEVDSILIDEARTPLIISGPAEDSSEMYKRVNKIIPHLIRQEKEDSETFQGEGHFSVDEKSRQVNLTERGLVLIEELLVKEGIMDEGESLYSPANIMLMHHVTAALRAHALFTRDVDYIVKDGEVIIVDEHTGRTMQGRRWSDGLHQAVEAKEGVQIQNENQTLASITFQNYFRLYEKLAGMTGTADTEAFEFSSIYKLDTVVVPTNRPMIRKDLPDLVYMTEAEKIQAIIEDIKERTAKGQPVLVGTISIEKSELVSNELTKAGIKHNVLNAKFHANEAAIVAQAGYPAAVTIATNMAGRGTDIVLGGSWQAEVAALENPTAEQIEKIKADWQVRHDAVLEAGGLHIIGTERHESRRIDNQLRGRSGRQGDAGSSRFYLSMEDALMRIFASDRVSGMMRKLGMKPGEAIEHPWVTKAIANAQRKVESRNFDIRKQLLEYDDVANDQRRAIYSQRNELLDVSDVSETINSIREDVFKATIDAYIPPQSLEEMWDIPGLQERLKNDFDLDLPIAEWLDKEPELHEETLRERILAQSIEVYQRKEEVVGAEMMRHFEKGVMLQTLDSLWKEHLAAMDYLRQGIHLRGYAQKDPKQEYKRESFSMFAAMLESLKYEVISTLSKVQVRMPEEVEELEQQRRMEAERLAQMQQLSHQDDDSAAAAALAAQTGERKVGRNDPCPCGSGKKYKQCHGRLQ

SMILES | Percent Effect [1] [%] | Percent Effect [2] [%] | Percent Effect [3] [%] | Percent Effect [4] [%] | Percent Effect (Trypanosoma cruzi) [%] | Percent Effect [5] [%] | Percent Effect [6] [%] | Percent Effect (Homo sapiens) [%] | Percent Effect [7] [%] | Percent Effect [8] [%] | Percent Effect [9] [%]
CNC(=O)c1cc2c(nc1NCC(C)C)CCN(S(=O)(=O)C1CC1)CC2 | -6.06 | 2.7 | 5.7 | -6.06 | -3.23 | -1.24 | -7.64 | -2.8 | 2.15 | 8.64 | -4.29
CC1CN(C)CCN1C(=O)c1ccn(-c2cccc(Cl)c2)n1 (stereo unspecified) | -4.4 | 5.2 | 3.41 | 8.46 | 3 | -4.98 | -5.91 | -0.574 | 2.91 | 9.76 | -7.43
CCc1ncncc1C(=O)N1CCOC(c2nc(C)n[nH]2)C1 (stereo unspecified) | -9.48 | -1.27 | 7.38 | 5.45 | -2.56 | 2.8 | 5.32 | 1.37 | 1.04 | 10.1 | 1.96
Cc1ccc(CN2CCc3ncnc(C4CCOC4)c3CC2)s1 (stereo unspecified) | 1.24 | 10.7 | 1.52 | 6.88 | -2.51 | -41.4 | 5.98 | 18.1 | 5.21 | 25 | -6.72
CSc1ccc(S(=O)(=O)N2CCCCC2CCNC(C)=O)cc1 (stereo unspecified) | 0.287 | 11 | -3.42 | 4.24 | 1.59 | 1.6 | 14.8 | 9.17 | 7.29 | 16.1 | -5.63
COCc1noc(C2(c3ccc(F)cc3)CCOCC2)n1 | 3.24 | 8.11 | 7.86 | 11.7 | -7.72 | -3.81 | 11.4 | 40.2 | 0.529 | -2.44 | -5.88
CCOCc1cccc(S(=O)(=O)N2CCSCC2)c1 | -3.9 | 1.33 | 4.84 | 4.89 | -6.09 | 0.88 | 7.58 | 5.82 | 4.23 | -2.56 | -3.83
COc1ncccc1NC(=O)C1CC(=O)N(Cc2ccccn2)C1 (stereo unspecified) | -1.71 | 10.5 | 4.85 | -1.28 | -4.97 | -2.37 | 22.3 | -2.21 | 4.25 | 13 | -2.98
CC(NC(=O)NCCCOC1CCCCC1)c1nncn1C (stereo unspecified) | -0.354 | 2.7 | -2.09 | 21.6 | 4.18 | -1.29 | 16.2 | 5.68 | 3.96 | 25.6 | -7.07
NC(=O)C1CCN(c2nc3nccc(-c4ccccn4)c3c(=O)[nH]2)CC1 | -4.8 | 18.4 | 0.528 | -4.82 | 0.0974 | -2.37 | 22 | 2.93 | 8.51 | 23.4 | 7.17
c1ccc(Cn2cc(CNC3CCc4ncnn4C3)cn2)cc1 (stereo unspecified) | -3.66 | 6.33 | -0.419 | 1.15 | 0.923 | -3.66 | 5.66 | 4.51 | 3.12 | 10.1 | -19.2
